# According to the supplement of paper PMC8975748:
# Structures can show the parent of a compound that is named as a salt.
# System: Saccharomyces cerevisiae BY4741 SeMeCo community
# Assay: z-score of subpopulation abundance vs DMSO median, subpopulation auxotrophic for HM; higher = larger share of this subpopulation than in DMSO controls
# Settings: 10 µM; 24 h; SM minimal medium; subpopulation (auxotrophy): HM
# Experimental: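 Fluorescent four-plasmid SeMeCo (self-establishing metabolically cooperating S. cerevisiae BY4741 community; plasmids pH-mRuby2, pL-mWasabi, pU-eCFP, pM-TagRFP657) was grown 24 h in minimal SM medium with each Selleck FDA-approved drug at 10 µM in 384-well plates. Cells were fixed and imaged by high-content confocal microscopy. For each auxotrophic subpopulation (and the prototroph), a z-score gives the deviation from the DMSO vehicle-control population median.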
row,Compound,z-score of subpopulation abundance
1,C[N+]12CCC(CC1)C(OC(=O)C(O)(c1ccccc1)c1ccccc1)C2 (stereo not given) [Clidinium Bromide],-0.38
2,COc1ccc2c(c1)[C@]13CCCC[C@@H]1[C@H](C2)N(C)CC3 [Dextromethorphan hydrobromide hydrate],0.71
3,Nc1ccncc1 [4-Aminopyridine],0.26
4,CC(C)=CCOc1c2occc2cc2ccc(=O)oc12 [Imperatorin],1.29
5,COC(=O)C1=CCCN(C)C1 [Arecoline HBr],0.08
6,CC(=O)O[C@H]1C[C@@H]2CC[C@@H]3[C@H](CC[C@@]4(C)[C@H]3C[C@H]([N+]3(C)CCCCC3)[C@@H]4OC(C)=O)[C@@]2(C)C[C@@H]1[N+]1(C)CCCCC1 [Pancuronium dibromide],-1.06
7,C=CN1CCCC1=O.II [Povidone iodine],1.1
8,CN(C)[C@@H]1C(=O)C(C(N)=O)=C(O)[C@@]2(O)C(=O)C3=C(O)c4c(O)cccc4[C@@](C)(O)[C@H]3[C@H](O)[C@@H]12 [Oxytetracycline Dihydrate],-0.75
9,CN1[C@@H]2CC[C@H]1C[C@@H](OC(=O)C(CO)c1ccccc1)C2 (stereo not given in full) [Atropine sulfate monohydrate],-0.85
10,COc1ccc(C(CN(C)C)C2(O)CCCCC2)cc1 (stereo not given) [Venlafaxine],-0.77
11,CN1c2ccccc2C(NCCCCCCC(=O)O)c2ccc(Cl)cc2S1(=O)=O (stereo not given) [Tianeptine sodium],-0.51
12,O=C(O[C@H]1C[C@H]2CC[C@@H](C1)[N+]21CCCC1)C(O)(c1ccccc1)c1ccccc1 [Trospium chloride],0.4
13,CCN(C)C(=O)Oc1cccc([C@H](C)N(C)C)c1 [Rivastigmine],-0.34
14,Cn1cc(C2=C(c3cn(C4CCN(Cc5ccccn5)CC4)c4ccccc34)C(=O)NC2=O)c2ccccc21,-1.56
15,CCN(CC)CCOC(=O)C(O)(c1ccccc1)c1ccccc1 [Benactyzine hydrochloride],-0.6
16,Nc1nc(N)nc(NC2CC2)n1 [Cyromazine],0.9
17,O=c1cccc2n1C[C@@H]1CNC[C@H]2C1 [Cytisine],0.02
18,Cc1cc(O)ccc1Cl [Chlorocresol],-0.29
19,CCOC(=O)Nc1ccc(NCc2ccc(F)cc2)cc1N [Retigabine],0.58
20,CC(C)N(CCC(C(N)=O)(c1ccccc1)c1ccccn1)C(C)C (stereo not given) [Disopyramide],0.08

row,Compound,z-score of subpopulation abundance
1,CNC1CC(N)C(O)C(OC2OC(CO)C(O)C3OC4(OC(C(N)CO)C(O)C(O)C4O)OC23)C1O (stereo not given) [Hygromycin B],-1.16
2,CN[C@@H]1[C@@H](O)[C@@H](O[C@@H]2[C@@H](O)[C@H](O[C@H]3O[C@H](CN)CC[C@H]3N)[C@@H](N)C[C@H]2N)OC[C@]1(C)O.CN[C@@H]1[C@@H](O)[C@@H](O[C@@H]2[C@@H](O)[C@H](O[C@H]3O[C@H]([C@@H](C)N)CC[C@H]3N)[C@@H](N)C[C@H]2N)OC[C@]1(C)O.CN[C@@H]1[C@@H](O)[C@@H](O[C@@H]2[C@@H](O)[C@H](O[C@H]3O[C@H]([C@@H](C)NC)CC[C@H]3N)[C@@H](N)C[C@H]2N)OC[C@]1(C)O [Gentamicin Sulfate],-0.24
3,CC[C@@]1(O)C(=O)OCc2c1cc1n(c2=O)Cc2cc3ccccc3nc2-1 [Camptothecin],0.23
4,COc1ccc2[nH]cc(CCN)c2c1 [5-Methoxytryptamine],-0.25
5,CC[C@H]1[C@@H]2C[C@H]3[C@@H]4N(C)c5ccccc5[C@]45C[C@@H]([C@@H]2[C@H]5O)N3[C@@H]1O [Ajmaline],-0.37
6,C[N+](C)(C)CCCCCCCCCC[N+](C)(C)C [Decamethonium Bromide],-0.42
7,CCCCCCCCCCCCCCCC[n+]1ccccc1 [Cetylpyridinium Chloride],12.4
8,COc1ccc(C=O)cc1 [p-Anisaldehyde],-0.95
9,O=[N+]([O-])C(Br)(CO)CO [Bronopol],-0.03
10,CCN1CC2(OC(=O)c3ccccc3NC(C)=O)CCC(OC)C34C1C(CC23)C1(O)CC(OC)C2CC4C1(O)C2OC (stereo not given) [Lappaconitine],-0.28
11,C=C(C)[C@H]1Cc2c(ccc3c2O[C@@H]2COc4cc(OC)c(OC)cc4[C@@H]2C3=O)O1 [Rotenone (Barbasco)],0.89
12,CN1[C@@H]2C[C@@H](OC(=O)[C@H](CO)c3ccccc3)C[C@H]1[C@@H]1O[C@@H]12 [Scopolamine HBr],-0.93
13,CC(C)(O)C(Cl)(Cl)Cl [Chlorobutanol],-0.53
14,COc1ccc(C(CN(C)C)C2(O)CCCCC2)cc1 (stereo not given) [Venlafaxine HCl],-0.61
15,C[CH2][Hg][S]c1ccccc1C(=O)[O-].[Na+] [Thimerosal],22.6
16,N#Cc1nn(-c2c(Cl)cc(C(F)(F)F)cc2Cl)c(N)c1[S+]([O-])C(F)(F)F (stereo not given) [Fipronil],-0.23
17,CC[N+](C)(CC)CCOC(=O)C(O)(c1ccccc1)c1ccccc1 [Methylbenactyzine Bromide],0.02
18,CN1[C@@H]2CC[C@H]1C[C@@H](OC(=O)[C@H](CO)c1ccccc1)C2 [Hyoscyamine],-0.73
19,Oc1cc(Cl)ccc1Oc1ccc(Cl)cc1Cl [Triclosan],-1.82
20,O=C(O[C@H]1C[N+]2(CCCOc3ccccc3)CCC1CC2)C(O)(c1cccs1)c1cccs1 [Aclidinium Bromide],-0.01
